Reference: PubChem BioAssay AID1159580 (chemical genetic matrix, 2015)
Several values for one entry are separate records, joined by “and”; a condition that tells them apart may be missing. Equal entries are not always repeated. Screen size: about 5,500 compounds; about 2,000 (36%) were called active. Not shown: some 18% with an inconclusive outcome. Cut-off read from the data, not from the text of the source: active = normalized growth mostly below about 0.91 (no sharp cut-off); inconclusive = no clear call, values can overlap the other calls; inactive = mostly above about 0.92. The list shows a part of the results.

Assay: chemical genetic growth profiling, strain panel (AID 1159580);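 note: tested at 20 µM; growth read once vehicle control cultures reached saturation at 30 °C; 1 = growth at the plate median or of vehicle wells; lower values mean less growth of the strain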
Settings: growth OD

Measured: normalized growth

OC(CCN1CCCCC1)(c1ccccc1)C1CCCCC1 (stereo unspecified)
inactive: S. cerevisiae deletion strains, locus YJR075W, strain HOC1, hits give low values 1.01 and 0.98 | S. cerevisiae deletion strains, locus YKL009W, strain mrt4, hits give low values 0.999 | S. cerevisiae deletion strains, locus YKL068W, hits give low values 0.997 | S. cerevisiae deletion strains, locus YKL085W, strain MDH1 (second series), hits give low values 0.998 | S. cerevisiae deletion strains, locus YKL085W, strain MDH1, hits give low values 0.998 | S. cerevisiae deletion strains, locus YKL160W, strain elf1, hits give low values 0.96 | S. cerevisiae deletion strains, locus YKL190W, strain CNB1, hits give low values 1.01 | S. cerevisiae deletion strains, locus YKR001C, strain vps1, hits give low values 0.985 | S. cerevisiae deletion strains, locus YKR026C, strain gcn3, hits give low values 0.971 | S. cerevisiae deletion strains, locus YKR091W, strain srl3, hits give low values 0.978 | S. cerevisiae deletion strains, locus YLL001W, strain dnm1, hits give low values 0.918 | S. cerevisiae deletion strains, locus YLL026W, hits give low values 0.981 | S. cerevisiae deletion strains, locus YLL041C, strain sdh2, hits give low values 0.975 | S. cerevisiae deletion strains, locus YLR027C, strain aat2, hits give low values 0.954 | S. cerevisiae deletion strains, locus YLR039C, strain RIC1, hits give low values 1.12 | S. cerevisiae deletion strains, locus YLR058C, strain SHM2, hits give low values 1.01 | S. cerevisiae deletion strains, locus YLR102C, strain apc9, hits give low values 0.995 | S. cerevisiae deletion strains, locus YLR113W, strain HOG1, hits give low values 0.991 | S. cerevisiae deletion strains, locus YLR221C, strain rsa3, hits give low values 1.01 | S. cerevisiae deletion strains, locus YLR258W, strain gsy2, hits give low values 0.992 | S. cerevisiae deletion strains, locus YLR262C, strain YPT6 (second series), hits give low values 0.989 | S. cerevisiae deletion strains, locus YLR262C, strain YPT6, hits give low values 1.1 | S. cerevisiae deletion strains, locus YLR268W, strain sec22, hits give low values 0.98 | S. cerevisiae deletion strains, locus YLR320W, strain mms22, hits give low values 0.961 | S. cerevisiae deletion strains, locus YLR330W, strain CHS5, hits give low values 1.01 | S. cerevisiae deletion strains, locus YLR342W, strain FKS1 (second series), hits give low values 1 | S. cerevisiae deletion strains, locus YLR342W, strain FKS1, hits give low values 0.959 | S. cerevisiae deletion strains, locus YLR357W, strain rsc2, hits give low values 0.939 | S. cerevisiae deletion strains, locus YLR370C, strain arc18, hits give low values 0.974 | S. cerevisiae deletion strains, locus YLR371W, strain rom2, hits give low values 1 | S. cerevisiae deletion strains, locus YLR384C, strain iki3, hits give low values 0.961 | S. cerevisiae deletion strains, locus YLR418C, strain cdc73, hits give low values 0.966 | S. cerevisiae deletion strains, locus YML016C, strain PPZ1, hits give low values 1.01 | S. cerevisiae deletion strains, locus YML032C, strain rad52, hits give low values 0.986 | S. cerevisiae deletion strains, locus YML120C, strain ndi1, hits give low values 0.97 | S. cerevisiae deletion strains, locus YML124C, strain tub3, hits give low values 0.997 | S. cerevisiae deletion strains, locus YMR058W, strain fet3, hits give low values 0.964 | S. cerevisiae deletion strains, locus YMR078C, strain ctf18, hits give low values 0.998 | S. cerevisiae deletion strains, locus YMR125W, strain sto1, hits give low values 0.977 | S. cerevisiae deletion strains, locus YMR129W, hits give low values 0.98 | S. cerevisiae deletion strains, locus YMR205C, strain PFK2, hits give low values 0.955 | S. cerevisiae deletion strains, locus YMR223W, strain ubp8, hits give low values 1.01 | S. cerevisiae deletion strains, locus YMR231W, strain pep5, hits give low values 0.973 | S. cerevisiae deletion strains, locus YMR263W, strain SAP30, hits give low values 1.01 and 0.983 | S. cerevisiae deletion strains, locus YMR307W, strain GAS1, hits give low values 1.01 and 0.985 | S. cerevisiae deletion strains, locus YNL067W, strain RPL9B, hits give low values 1 | S. cerevisiae deletion strains, locus YNL071W, strain lat1, hits give low values 0.98 | S. cerevisiae deletion strains, locus YNL128W, strain TEP1, hits give low values 1.02 | S. cerevisiae deletion strains, locus YNL153C, strain GIM3, hits give low values 1 | S. cerevisiae deletion strains, locus YNL175C, strain NOP13, hits give low values 1.01 | S. cerevisiae deletion strains, locus YNL183C, strain NPR1, hits give low values 0.935 | S. cerevisiae deletion strains, locus YNL197C, strain WHI3, hits give low values 1.03 | S. cerevisiae deletion strains, locus YNL209W, strain ssb2, hits give low values 0.993 | S. cerevisiae deletion strains, locus YNL224C, strain SQS1, hits give low values 0.998 | S. cerevisiae deletion strains, locus YNL233W, strain BNI4, hits give low values 0.998 | S. cerevisiae deletion strains, locus YNL248C, strain rpa49, hits give low values 0.995 | S. cerevisiae deletion strains, locus YNL250W, strain rad50, hits give low values 0.999 | S. cerevisiae deletion strains, locus YNL271C, strain bni1, hits give low values 0.989 | S. cerevisiae deletion strains, locus YNL298W, strain CLA4, hits give low values 1.02 | S. cerevisiae deletion strains, locus YNL307C, strain MCK1, hits give low values 0.998 | S. cerevisiae deletion strains, locus YNL322C, strain KRE1 (second series), hits give low values 0.976 | S. cerevisiae deletion strains, locus YNL322C, strain KRE1, hits give low values 1.01 | S. cerevisiae deletion strains, locus YNR049C, strain mso1, hits give low values 0.967 | S. cerevisiae deletion strains, locus YNR052C, strain pop2, hits give low values 1 | S. cerevisiae deletion strains, locus YOL006C, strain TOP1, hits give low values 0.951 | S. cerevisiae deletion strains, locus YOL012C, strain htz1 0.776 | S. cerevisiae deletion strains, locus YOL147C, strain pex11, hits give low values 0.994 | S. cerevisiae deletion strains, locus YOR001W, strain rrp6, hits give low values 0.949 | S. cerevisiae deletion strains, locus YOR061W, strain CKA2, hits give low values 1.01 | S. cerevisiae deletion strains, locus YOR069W, strain VPS5, hits give low values 1.01 | S. cerevisiae deletion strains, locus YOR070C, strain gyp1, hits give low values 0.986 | S. cerevisiae deletion strains, locus YOR080W, strain dia2, hits give low values 0.971 | S. cerevisiae deletion strains, locus YOR083W, strain WHI5 (second series), hits give low values 0.994 | S. cerevisiae deletion strains, locus YOR083W, strain WHI5, hits give low values 0.951 | S. cerevisiae deletion strains, locus YOR106W, strain vam3, hits give low values 0.936 | S. cerevisiae deletion strains, locus YOR136W, strain idh2, hits give low values 1 | S. cerevisiae deletion strains, locus YOR144C, strain elg1, hits give low values 0.993 | S. cerevisiae deletion strains, locus YOR184W, strain ser1, hits give low values 1.01 | S. cerevisiae deletion strains, locus YOR231W, strain MKK1, hits give low values 0.984 | S. cerevisiae deletion strains, locus YOR265W, strain rbl2, hits give low values 0.983 | S. cerevisiae deletion strains, locus YOR270C, strain vph1, hits give low values 0.849 | S. cerevisiae deletion strains, locus YOR290C, strain snf2, hits give low values 0.989 | S. cerevisiae deletion strains, locus YOR316C, strain cot1, hits give low values 1 | S. cerevisiae deletion strains, locus YPL051W, strain arl3, hits give low values 0.984 | S. cerevisiae deletion strains, locus YPL055C, strain LGE1, hits give low values 1.03 and 0.971 | S. cerevisiae deletion strains, locus YPL078C, strain atp4, hits give low values 0.931 | S. cerevisiae deletion strains, locus YPL106C, strain sse1, hits give low values 1.01 | S. cerevisiae deletion strains, locus YPL240C, strain hsp82, hits give low values 0.976 | S. cerevisiae deletion strains, locus YPL241C, strain CIN2, hits give low values 1.01 | S. cerevisiae deletion strains, locus YPL256C, strain CLN2, hits give low values 0.962 | S. cerevisiae deletion strains, locus YPR119W, strain clb2, hits give low values 0.998 | S. cerevisiae deletion strains, locus YPR141C, strain kar3, hits give low values 1.01 | S. cerevisiae deletion strains, locus YPR163C, strain tif3, hits give low values 0.988 | S. cerevisiae deletion strains, locus YPR167C, strain met16, hits give low values 0.998 | S. cerevisiae deletion strains, strain wtn01, hits give low values 0.993 | S. cerevisiae strains, strain wild type, hits give low values 1.01
